# Test results taken from PubChem BioAssay (Tox21).
# “And” between values parts separate entries of the source, which are not always exact repeats. Identical values can stand only once. Results filed as inconclusive are left out. A call without a number means that no potency is given here. Some structures have more than one record in an assay (separate samples or runs), and their calls can disagree. The source made the active and inactive calls. Unless noted, calls follow the shape of the dose curve; as a rule, active = well fitted curve in the direction sought with a large enough effect in the repeat runs; inconclusive = weak or mixed curves; inactive = no such curve, though single readings can be large; an effect the other way counts as inactive or inconclusive.
# Experiments:
# [1] = qHTS assay to identify small molecule agonists of the hypoxia (HIF-1) signaling pathway - cell viability counter screen (AID 1224844; calls by dose curve; also: nearly all actives have a fitted effect of over 50% in size)
# In short: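 HRE-bla ME-180 cells in medium with 0.5% dialyzed FBS were preincubated 5 hrs at 37C, exposed to compounds for 17 hrs, then viability was read as CellTiter-Glo luminescence after 30 min at room temperature, in the reporter wells.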
# [2] = qHTS assay to identify small molecule agonists of H2AX (AID 1224845; active = well fitted activation curve with a large enough effect in the signal ratio in the repeat runs, not every such curve was filed as active; the % refers to the signal ratio)
# In short: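 Phospho-H2AX Ser139 measured by HTRF (ex 320 nm; em 665 and 620 nm) after 24 hr antibody incubation. Compounds, 15 concentrations, 0.76% DMSO, were applied to CHO-K1 cells for 3hr at 37C before lysis.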
# [3] = qHTS assay to identify small molecule agonists of H2AX - cell viability counter screen (AID 1224847; calls by dose curve; also: top concentration of the series differs between compounds; nearly all actives have a fitted effect of over 30% in size)
# In short: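 Quantitative HTS viability measurement: CHO-K1 wild-type cells in serum (10% FBS) medium, short 3 hr drug exposure at 37C with 0.76% DMSO, CellTiter-Glo luminescent detection.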
# [4] = qHTS assay to identify small molecule antagonists of the estrogen related receptor (ERR) signaling pathway from Tox21 library (AID 1224848); also: nearly all actives have a fitted effect of over 50% in size
# In short: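 Reading was by luminescence 30 min after ONE-Glo addition. Before that, ERR cells at 2,000 per well had rested 6 h at 37 C/5% CO2 and then received pin-tooled compounds in DMSO for 18 h at 37 C.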
# [5] = qHTS assay to identify small molecule agonists of the estrogen related receptor (ERR) signaling pathway from Tox21 library (AID 1224849; calls by dose curve; also: nearly all actives have a fitted effect of over 15% in size); conditions: ERR reporter cell line, ONE-Glo luciferase, 18 h
# In short: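 ERR reporter cell line (NTP) seeded, rested 6 h at 37 C/5% CO2, then pinned with Tox21 compounds in DMSO. After 18 h at 37 C, ONE-Glo luciferase luminescence was read following 30 min at room temperature.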
# [6] = qHTS RealTime-Glo MT Cell Viability Assay in HepG2 cells - 24 hour (AID 1224867); also: nearly all actives have a fitted effect of over 50% in size
# In short: (§1)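 Tox21 10K library screened in qHTS format on HepG2 cells carrying RealTime-Glo reagents. Compounds were added after a 5 h preincubation, and the luminescent signal from continuous culture was measured repeatedly during 40 h treatment.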
# [7] = qHTS RealTime-Glo MT Cell Viability Assay in HEK293 cells - 32 hour (AID 1224868); also: top concentration of the series differs between compounds; nearly all actives have a fitted effect of over 50% in size
# In short: (§2)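 Luminescence generated by NanoLuc from substrate produced by living HEK293 cells served as the viability signal. Each value reflects the reading at its stated time point during continuous 40 h compound exposure at 37 C.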
# [8] = A CellTox Green Cytotoxicity Assay to monitor cytotoxicity in HEK293 cells - 0 hour (AID 1224869); also: nearly all actives have a fitted effect of over 50% in size
# In short: (§3)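 HEK293 cells premixed with CellTox Green dye were seeded at 600 cells/well and left 5 h at 37 C/5% CO2 before pin transfer of 23 nL compound in DMSO. Fluorescence from dye bound to dead-cell DNA was read during 40 h treatment.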
# [9] = qHTS RealTime-Glo MT Cell Viability Assay in HepG2 cells - 40 hour (AID 1224870); also: nearly all actives have a fitted effect of over 50% in size
# In short: (§4)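 Real-time viability: cells seeded at 600 per well together with NanoLuc and cell-permeant prosubstrate, compounds added after 5 h incubation. Luminescence tracked at 0, 8, 16, 24, 32 and 40 h of exposure.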
# [10] = A CellTox Green Cytotoxicity Assay to monitor cytotoxicity in HEK293 cells - 40 hour (AID 1224871); also: nearly all actives have a fitted effect of over 45% in size; also: potency is read from the fitted curve at half-maximal effect
# In short: as §3
# [11] = qHTS RealTime-Glo MT Cell Viability Assay in HEK293 cells - 16 hour (AID 1224872)
# In short: as §2
# [12] = qHTS RealTime-Glo MT Cell Viability Assay in HepG2 cells - 8 hour (AID 1224873); also: nearly all actives have a fitted effect of over 55% in size
# In short: as §4
# [13] = A CellTox Green Cytotoxicity Assay to monitor cytotoxicity in HEK293 cells - 24 hour (AID 1224875); also: nearly all actives have a fitted effect of over 45% in size
# In short: as §3
# [14] = A CellTox Green Cytotoxicity Assay to monitor cytotoxicity in HepG2 cells - 16 hour (AID 1224876); also: nearly all actives have a fitted effect of over 45% in size
# In short: (§5)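 HepG2 cells were seeded together with the CellTox Green dye at 600 cells/well, left 5 h at 37 C/5% CO2, then given compounds in DMSO. Fluorescence from dye bound to dead-cell DNA was read repeatedly over 40 h of treatment at 37 C.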
# [15] = qHTS RealTime-Glo MT Cell Viability Assay in HepG2 cells - 32 hour (AID 1224877); also: nearly all actives have a fitted effect of over 55% in size
# In short: as §1
# [16] = A CellTox Green Cytotoxicity Assay to monitor cytotoxicity in HepG2 cells - 40 hour (AID 1224879); also: nearly all actives have a fitted effect of over 40% in size
# In short: as §5
# [17] = qHTS RealTime-Glo MT Cell Viability Assay in HEK293 cells - 0 hour (AID 1224880); also: nearly all actives have a fitted effect of over 45% in size; also: potency is read from the fitted curve at half-maximal effect
# In short: (§6)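 HEK293 cells mixed with RealTime-Glo reagents (NanoLuc plus cell-permeant prosubstrate) at 600 cells/well, preincubated 5 h at 37 C/5% CO2, then given 23 nL compound in DMSO. Nonlytic luminescence from viable cells was read at 0, 8, 16, 24, 32 and 40 h.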
# [18] = qHTS RealTime-Glo MT Cell Viability Assay in HEK293 cells - 40 hour (AID 1224874); conditions: RealTime-Glo luminescence; max response: stronger effect = lower value; also: nearly all actives have a fitted effect of over 50% in size
# In short: as §6
# [19] = A CellTox Green Cytotoxicity Assay to monitor cytotoxicity in HepG2 cells - 24 hour (AID 1224878); also: nearly all actives have a fitted effect of over 45% in size
# In short: as §5
# [20] = qHTS assay to identify small molecule agonists of the hypoxia (HIF-1) signaling pathway (AID 1224846; active = well fitted activation curve with a large enough effect in the signal ratio in the repeat runs, not every such curve was filed as active; the % refers to the signal ratio)
# In short: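 HRE-bla ME-180 cells (beta-lactamase reporter under hypoxia response element) were plated at 2,000 cells/well in medium with 0.5% dialyzed FBS, rested 5 hrs, then given compounds in DMSO for 17 hrs at 37C, 5% CO2. Reporter induction was read with CCF4-AM FRET substrate.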
smiles,measurement,setting,value
O=C(C1CCCCC1)N1CC(=O)N2CCc3ccccc3C2C1 (stereo not drawn),Potency,[1],inactive
same,outcome,[2],inactive
same,outcome,[3],inactive
same,Potency,[4],inactive
same,"activity change, positive = activation",[5]; at 42.5 µM (top of the series),-13.9% (inactive)
same,"activity change, positive = activation",[5]; at 92.4 µM (top of the series),-22.9% (inactive) and -18.8% (inactive)
same,Potency,[6],inactive
same,Potency,[7],inactive
same,outcome,[8],inactive
same,Potency,[9],inactive
same,Potency,[10],inactive
same,Potency,[11],inactive
same,outcome,[12],inactive
same,Potency,[13],inactive
same,Potency,[14],inactive
same,Potency,[15],inactive
same,Potency,[16],inactive
same,Potency,[17],inactive
Nc1ccc(S(=O)(=O)c2ccc(N)cc2)cc1,Potency,[1],inactive
same,outcome,[2],inactive
same,outcome,[3],inactive
same,Potency,[6],inactive
same,Potency,[7],inactive
same,outcome,[8],inactive
same,Potency,[9],inactive
same,Potency,[10],inactive
same,Potency,[11],inactive
same,outcome,[12],inactive
same,max response,[18],3.77% (inactive) and -13.4% (inactive) and 9.1% (inactive)
same,Potency,[13],inactive
same,Potency,[14],inactive
same,Potency,[15],inactive
same,Potency,[19],inactive
same,Potency,[16],inactive
same,Potency,[17],inactive
NC(=O)c1ccccc1O,Potency,[1],inactive
same,outcome,[2],inactive
same,outcome,[20],inactive
same,outcome,[3],inactive
same,Potency,[6],inactive
same,Potency,[7],inactive
same,outcome,[8],inactive
same,Potency,[9],inactive
same,Potency,[10],inactive
same,Potency,[11],inactive
same,outcome,[12],inactive
same,Potency,[13],inactive
same,Potency,[14],inactive
same,Potency,[15],inactive
same,Potency,[16],inactive
same,Potency,[17],inactive
C[C@]12C=CC(=O)C=C1CC[C@@H]1[C@@H]2[C@@H](O)C[C@@]2(C)[C@H]1CC[C@]2(O)C(=O)CO,Potency,[1],inactive
same,outcome,[2],inactive
same,outcome,[3],inactive
same,Potency,[6],inactive
same,Potency,[7],inactive
same,outcome,[8],inactive
same,Potency,[9],inactive
same,Potency,[10],inactive
same,Potency,[11],inactive
same,outcome,[12],inactive
same,Potency,[13],inactive
same,Potency,[14],inactive
same,Potency,[15],inactive
same,Potency,[19],inactive
same,Potency,[16],inactive
same,Potency,[17],inactive
Nc1ccc(O)c(C(=O)O)c1,Potency,[1],inactive
same,outcome,[20],inactive
same,outcome,[3],inactive
same,Potency,[4],inactive
same,"activity change, positive = activation",[5]; at 42.5 µM (top of the series),-9.77% (inactive)
same,"activity change, positive = activation",[5]; at 92.4 µM (top of the series),-1.78% (inactive) and -6.73% (inactive)
same,Potency,[6],inactive
same,Potency,[7],inactive
same,outcome,[8],inactive
same,Potency,[9],inactive
same,Potency,[10],inactive
same,Potency,[11],inactive
same,outcome,[12],inactive
same,Potency,[13],inactive
same,Potency,[14],inactive
same,Potency,[15],inactive
same,Potency,[19],inactive
same,Potency,[16],inactive
same,Potency,[17],inactive
Cc1cc(=O)n(-c2ccccc2)n1C,Potency,[1],inactive
same,outcome,[2],inactive
same,outcome,[3],inactive
same,Potency,[4],inactive
same,"activity change, positive = activation",[5]; at 42.5 µM (top of the series),4.6% (inactive)
same,"activity change, positive = activation",[5]; at 92.4 µM (top of the series),1.91% (inactive) and 2.64% (inactive)
same,Potency,[6],inactive
same,Potency,[7],inactive
same,outcome,[8],inactive
same,Potency,[9],inactive
same,Potency,[10],44.8 µM (active) and inactive
same,Potency,[11],inactive
same,outcome,[12],inactive
same,Potency,[14],inactive
same,Potency,[15],inactive
same,Potency,[16],inactive
same,Potency,[17],inactive
Cc1ccc(C)c(OCCCC(C)(C)C(=O)O)c1,Potency,[1],inactive
same,outcome,[2],inactive
same,outcome,[3],inactive
same,Potency,[6],inactive
same,Potency,[7],inactive
same,outcome,[8],inactive
same,Potency,[9],inactive
same,Potency,[10],inactive
same,Potency,[11],inactive
same,outcome,[12],inactive
same,max response,[18],7.5% (inactive) and 19.4% (inactive) and 5.2% (inactive)
same,Potency,[13],inactive
same,Potency,[14],inactive
same,Potency,[15],inactive
same,Potency,[16],inactive
same,Potency,[17],inactive
COc1ccc2[nH]cc(CCNC(C)=O)c2c1,Potency,[1],inactive
same,outcome,[2],inactive
same,outcome,[3],inactive
same,Potency,[4],inactive
same,"activity change, positive = activation",[5]; at 42.5 µM (top of the series),6.1% (inactive)
same,"activity change, positive = activation",[5]; at 92.4 µM (top of the series),9.68% (inactive) and -2.51% (inactive)
same,Potency,[6],inactive
same,Potency,[7],inactive
same,outcome,[8],inactive
same,Potency,[9],inactive
same,Potency,[10],inactive
same,Potency,[11],inactive
same,outcome,[12],inactive
same,Potency,[13],inactive
same,Potency,[14],inactive
same,Potency,[15],inactive
same,Potency,[19],inactive
same,Potency,[16],inactive
same,Potency,[17],inactive
CC(=O)NS(=O)(=O)c1ccc(N)cc1,Potency,[1],inactive
same,outcome,[2],inactive
same,outcome,[3],inactive
same,Potency,[6],inactive
same,Potency,[7],inactive
same,outcome,[8],inactive
same,Potency,[9],inactive
same,Potency,[10],inactive
same,Potency,[11],inactive
same,outcome,[12],inactive
same,Potency,[13],inactive
same,Potency,[14],inactive
same,Potency,[15],inactive
same,Potency,[16],inactive
same,Potency,[17],inactive
CCCN(CCC)S(=O)(=O)c1ccc(C(=O)O)cc1,Potency,[1],inactive
same,outcome,[2],inactive
same,outcome,[3],inactive
same,Potency,[4],inactive
same,"activity change, positive = activation",[5]; at 42.5 µM (top of the series),3.98% (inactive)
same,"activity change, positive = activation",[5]; at 92.4 µM (top of the series),-17.4% (inactive) and 3.56% (inactive)
same,Potency,[6],inactive
same,Potency,[7],inactive
same,outcome,[8],inactive
same,Potency,[9],inactive
same,Potency,[10],inactive
same,Potency,[11],inactive
same,outcome,[12],inactive
same,Potency,[13],inactive
same,Potency,[14],inactive
same,Potency,[15],inactive
same,Potency,[16],inactive
same,Potency,[17],inactive
CC(C)[C@@H]1CC[C@@H](C)C[C@H]1O,Potency,[1],inactive
same,outcome,[2],inactive
same,outcome,[20],inactive
same,outcome,[3],inactive
same,Potency,[6],inactive
same,Potency,[7],inactive
same,outcome,[8],inactive
same,Potency,[9],inactive
same,Potency,[10],inactive
same,Potency,[11],inactive
same,outcome,[12],inactive
same,Potency,[13],inactive
same,Potency,[14],inactive
same,Potency,[15],inactive
same,Potency,[16],inactive
same,Potency,[17],inactive
O=C(O)c1cc(N=Nc2ccc(S(=O)(=O)Nc3ccccn3)cc2)ccc1O,Potency,[1],inactive
same,outcome,[3],inactive
same,Potency,[6],inactive
same,Potency,[7],inactive
same,outcome,[8],inactive
same,Potency,[9],inactive
same,Potency,[10],inactive
same,Potency,[11],inactive
same,outcome,[12],inactive
same,max response,[18],-2.85% (inactive) and -13.7% (inactive) and 1.5% (inactive)
same,Potency,[13],inactive
same,Potency,[14],inactive
same,Potency,[15],inactive
same,Potency,[19],inactive
same,Potency,[16],inactive
same,Potency,[17],12.3 µM (active) and 19.5 µM (active) and 16.9 µM (active)
